In PMC7819943, “Rice protein-binding microarrays: a tool to detect cis-acting elements near promoter regions in rice”:
The full ranking holds about 39,000 sequences; the median of “fluorescence intensity (a.u.)” is about 4,300, and the highest 2% start at about 39,000. This excerpt belongs to a sample that is enriched for the highest values.

The sequences below were run against T1, OsSMF1 (Oryza sativa, UniProt Q6ZLB0 1-436) (assay: protein-binding microarray (RPBM); PBS, 2% BSA, 51.3 ng/ul salmon testes DNA, 50 uM zinc acetate, 200 nM TF, 25 C, 1 h; high values mean tight binding). Conditions: protein: recombinant; tags: N-terminal polyhistidine and DsRed monomer fusion (pET32a); chain copies: 2; label: CyDye5-dUTP incorporated in the synthesized complementary strand; 3' TTTTT single-stranded linker to array surface; dsDNA, one strand shown.
T1 sequence: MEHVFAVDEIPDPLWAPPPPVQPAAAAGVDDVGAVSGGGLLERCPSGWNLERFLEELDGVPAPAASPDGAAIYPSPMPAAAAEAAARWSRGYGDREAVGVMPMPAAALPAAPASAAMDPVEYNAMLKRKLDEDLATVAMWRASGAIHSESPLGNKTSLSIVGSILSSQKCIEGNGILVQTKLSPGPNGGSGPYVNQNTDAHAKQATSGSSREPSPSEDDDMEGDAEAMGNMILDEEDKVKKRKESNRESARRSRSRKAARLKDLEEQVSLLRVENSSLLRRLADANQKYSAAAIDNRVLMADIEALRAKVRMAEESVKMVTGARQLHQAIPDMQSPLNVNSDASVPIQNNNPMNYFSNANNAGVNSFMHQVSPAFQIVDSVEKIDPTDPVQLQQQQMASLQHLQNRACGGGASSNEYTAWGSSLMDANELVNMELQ
Outline: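 Binding signal here means per-feature fluorescence intensity in arbitrary units. The values were read on an Axon 4000B scanner after a custom Agilent array, double-stranded by primer extension with Cy5-dUTP, was incubated with 200 nM protein at 25 °C for 1 h in PBS with 2% BSA, salmon testes DNA and 50 µM zinc acetate, then washed. The proteins were transcription factors with an N-terminal polyhistidine tag and DsRed, expressed in E. coli BL21-CodonPlus and purified on Ni–NTA.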

Sequence | binding signal
AAGAGGGAGGGGAGGGTTCGCGAACCAGTAGAAAACGGCTCGGAGTCACCTAGTGCAG | 3390 fluorescence intensity (a.u.)
TTGCTGCAAATGACGTCGACATGTGCGTGGCATACCATGGCGGAGTCACCTAGTGCAG | 15000 fluorescence intensity (a.u.)
AGATTAGTTTTCCCATATATTTCTTGTCAGTCGTCGTCATCGGAGTCACCTAGTGCAG | 3760 fluorescence intensity (a.u.)
GTGTAAAAGTTTTGACGTGTCACATCGGATATACGGACACCGGAGTCACCTAGTGCAG | 15300 fluorescence intensity (a.u.)
CCAGTTTTGTCCACGTGGCAGCTGACTCACGGTGGGACCCCGGAGTCACCTAGTGCAG | 29200 fluorescence intensity (a.u.)
CTTCTAGCTGACACCTGTGCGCCGCCGCCTAATTTCAACTCGGAGTCACCTAGTGCAG | 3930 fluorescence intensity (a.u.)
CACTCCGGCGTGACGGAGCCCTTCCCCGATGTGATGCCTACGGAGTCACCTAGTGCAG | 32600 fluorescence intensity (a.u.)
GGGTTGTGGTTGTTGTACGTTGTTGTTGACGGCGATGGTTCGGAGTCACCTAGTGCAG | 3460 fluorescence intensity (a.u.)
GGCCAGGCCACCCCAACACGCCAGCCTCCCGGGCCGTTGACGGAGTCACCTAGTGCAG | 3250 fluorescence intensity (a.u.)
GCCACCGCTGCATCATCCCGCCTGTCTGCCTGCGCGCGCCCGGAGTCACCTAGTGCAG | 3430 fluorescence intensity (a.u.)
GTAGGCGCCACGTGGCGCCACGTCAGCAAAACCGCCTCCTCGGAGTCACCTAGTGCAG | 24000 fluorescence intensity (a.u.)
CAGTAAGCTAGCAAACAAACACACAAGAATATTTGTGATCCGGAGTCACCTAGTGCAG | 39900 fluorescence intensity (a.u.)
TTGTCCCTATAATAATATGTCACTCAAAATTGCTAATAAACGGAGTCACCTAGTGCAG | 3400 fluorescence intensity (a.u.)
TCCCCACCCTCCTCCGCAAGCCACGCCTCTCCCCAAAGTTCGGAGTCACCTAGTGCAG | 65500 fluorescence intensity (a.u.)
CGGGAGGGGAGGGGAATGGATGTGGGGAGGAGAGAGACTGCGGAGTCACCTAGTGCAG | 4600 fluorescence intensity (a.u.)
GTTGAGGTCTCGCGCTCCCGTCCTCGTCTCGTCCTCTCCCCGGAGTCACCTAGTGCAG | 21500 fluorescence intensity (a.u.)
ATACTTGGACTATTCTCTTTCGGAAACTTGACTAGTTACACGGAGTCACCTAGTGCAG | 43200 fluorescence intensity (a.u.)
AGTAGGGAAAGTTACAACGCAGCCTAACGTGGGATAGCGGCGGAGTCACCTAGTGCAG | 3980 fluorescence intensity (a.u.)
ATTATAGGTCCAGCTAAGTTGGCCCTGGTATATATATTGGCGGAGTCACCTAGTGCAG | 3980 fluorescence intensity (a.u.)
TTTTAATTCAAATGCCACCTAAGCGCCACGTCAACCCTATCGGAGTCACCTAGTGCAG | 23500 fluorescence intensity (a.u.)
AACGTGAACTAAACACATGTCGAAATGCAATCAAAATACCCGGAGTCACCTAGTGCAG | 42000 fluorescence intensity (a.u.)
TGTGTTCCCTTTCGGTACGTTGTATTTCGACCCTGACGTTCGGAGTCACCTAGTGCAG | 42700 fluorescence intensity (a.u.)

Sequence | binding signal
TGGATCCGGCCCTGCATGTCCGTCCTCGCCGGTGGGCGCTCGGAGTCACCTAGTGCAG | 41400 fluorescence intensity (a.u.)
AATAGGAAATAAACATTACTGAGAAAAGGGCTCATGTTGGCGGAGTCACCTAGTGCAG | 29300 fluorescence intensity (a.u.)
GTTTCTTATTTTATGAATGGTATGAGTAAGAATATGTTTGCGGAGTCACCTAGTGCAG | 3690 fluorescence intensity (a.u.)
TTTGCATTGACTTGATATAGTATGTCACCATCACACTATCCGGAGTCACCTAGTGCAG | 5460 fluorescence intensity (a.u.)
CTAGTTTACATCTGCAATGTCATGATTTATTTATGGAATACGGAGTCACCTAGTGCAG | 19500 fluorescence intensity (a.u.)
CTGAATTTAGACACCTCAGCGCCACGTCAACTGGCGCTGACGGAGTCACCTAGTGCAG | 18400 fluorescence intensity (a.u.)
ATCAAAGAGGATTCTGTATTGTATTGGCAACAACCGAAAACGGAGTCACCTAGTGCAG | 13800 fluorescence intensity (a.u.)
GGCCCACGTGGGTCCCACACTGACTCAGCTGCCACGTGGGCGGAGTCACCTAGTGCAG | 38600 fluorescence intensity (a.u.)
CTAAAACCACATATAAGGAGTGTCCTGTAGCAAAATTTCCCGGAGTCACCTAGTGCAG | 4200 fluorescence intensity (a.u.)
ACACTATTAATTGTTTTATTAGGTTTCAGACGTTATTTTGCGGAGTCACCTAGTGCAG | 3150 fluorescence intensity (a.u.)
AAGTCCGATTCGTGAGTCACAGATGTTGACTCGCCGAAAACGGAGTCACCTAGTGCAG | 5350 fluorescence intensity (a.u.)
GACGGCGCGGTCGACCCACCGTCTGCCACGTCAGCTTGCCCGGAGTCACCTAGTGCAG | 50100 fluorescence intensity (a.u.)
GCTGGTAAAGCGGTGCGCCGGTGCCGCCACGTCCTCGCACCGGAGTCACCTAGTGCAG | 15100 fluorescence intensity (a.u.)
CCGGAGCCAGTAGTAGCGTTGAGTCGTTGTCGCGAGATGGCGGAGTCACCTAGTGCAG | 3260 fluorescence intensity (a.u.)
TTTGTGGTTGGAGGTTATGAATCATACTCGAGGCATAGTTCGGAGTCACCTAGTGCAG | 22000 fluorescence intensity (a.u.)
AAGAGGATGGCTGGGAGGATGACATGTGGAGCCCACATGGCGGAGTCACCTAGTGCAG | 4450 fluorescence intensity (a.u.)
TCCCGTCTCGTCCGTCGTCTCCTCCGCTCCTTGCGCCAAGCGGAGTCACCTAGTGCAG | 3200 fluorescence intensity (a.u.)
CCTACACTGAAGTTAAGCAGATCTTCCAGGCCTCGTGTTTCGGAGTCACCTAGTGCAG | 43800 fluorescence intensity (a.u.)
TGATACATTACTCAAGGAAACAGTCACACAGTCTATCACGCGGAGTCACCTAGTGCAG | 3200 fluorescence intensity (a.u.)
GAATTTATGGTTGAATACTTAACTTAAAATCCAAGGAACCCGGAGTCACCTAGTGCAG | 3220 fluorescence intensity (a.u.)
CGACGGCCACAACCGGTTGTGGCGGCGTCTGCGTTGGCAGCGGAGTCACCTAGTGCAG | 5430 fluorescence intensity (a.u.)
